PubChem BioAssay (Tox21)
Results filed as inconclusive are left out. Activity calls are given as the source filed them. Unless noted, calls follow the shape of the dose curve; as a rule, active = well fitted curve in the direction sought with a large enough effect in the repeat runs; inconclusive = weak or mixed curves; inactive = no such curve, though single readings can be large; an effect the other way counts as inactive or inconclusive.

Legend:
[1] = qHTS assay to identify small molecule antagonists of the estrogen receptor beta (ER-beta) signaling pathway - cell viability counter screen (AID 1259382);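 also: HEK293T cells carrying ER-beta-UAS-bla reporter stimulated with estradiol; series mostly up to about 92 µM; nearly all actives have a fitted effect of over 55% in size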
Outline: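 Luminescent ATP read-out (CellTiter-Glo, 30 min, RT) taken in the same wells as the bla reporter assay. HEK293T ER-beta-UAS-bla cells in 2% charcoal-stripped FBS were exposed to compounds with 1nM E2 for 16 hr at 37C.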

[2] = biological target: Estrogen receptor (Homo sapiens) (UniProt P03372); assay: qHTS assay to identify small molecule agonists of the estrogen receptor alpha (ER-alpha) signaling pathway in the presence of an antagonist (AID 1259383; calls by dose curve; also: top concentration of the series differs between compounds; nearly all actives have a fitted effect of over 15% in size)
Estrogen receptor (Homo sapiens), sequence (P03372 whole entry, looked up): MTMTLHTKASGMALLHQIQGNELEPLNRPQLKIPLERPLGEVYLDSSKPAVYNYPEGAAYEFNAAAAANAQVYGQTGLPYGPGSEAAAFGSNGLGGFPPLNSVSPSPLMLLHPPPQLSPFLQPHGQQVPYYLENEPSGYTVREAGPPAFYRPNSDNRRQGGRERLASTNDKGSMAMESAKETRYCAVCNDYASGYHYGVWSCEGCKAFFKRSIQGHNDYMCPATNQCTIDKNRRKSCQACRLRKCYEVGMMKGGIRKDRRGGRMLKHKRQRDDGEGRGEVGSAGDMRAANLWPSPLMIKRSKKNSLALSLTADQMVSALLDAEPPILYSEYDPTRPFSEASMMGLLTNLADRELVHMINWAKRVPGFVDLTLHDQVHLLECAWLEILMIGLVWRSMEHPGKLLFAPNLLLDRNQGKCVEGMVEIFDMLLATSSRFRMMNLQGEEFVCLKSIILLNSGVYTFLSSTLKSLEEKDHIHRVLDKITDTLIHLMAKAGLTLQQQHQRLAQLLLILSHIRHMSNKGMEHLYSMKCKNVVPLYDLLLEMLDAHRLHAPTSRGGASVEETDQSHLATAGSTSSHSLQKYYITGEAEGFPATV
Outline: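 Luciferase luminescence (ONE-Glo, 30min at room temperature) measured in VM7Luc4E2 cells after 22hr compound exposure at 15 concentrations, with 10.0nM ICI-182,780 final present; cells express endogenous ER-alpha and carry four EREs upstream of luciferase.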

[3] = qHTS assay to identify small molecule agonists or antagonists of the thyroid stimulating hormone receptor (TSHR) signaling pathway - wild type cell line counter screen (AID 1259384; calls by dose curve)
Outline: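 Wild-type Hek293 cells, 800/well, 18 h at 37C, then compound with Ro20-1724 for 30 min RT. cAMP by HTRF (cAMP-d2/anti-cAMP cryptate), 1 h RT, fluorescence read. 15 concentrations, triplicates.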

[4] = biological target: Thyrotropin receptor (Homo sapiens) (UniProt P16473); assay: qHTS assay to identify small molecule antagonists of the thyroid stimulating hormone receptor (TSHR) signaling pathway (AID 1259385; calls by dose curve; also: nearly all actives have a fitted effect of over 20% in size)
Thyrotropin receptor (Homo sapiens), sequence (P16473 whole entry, looked up): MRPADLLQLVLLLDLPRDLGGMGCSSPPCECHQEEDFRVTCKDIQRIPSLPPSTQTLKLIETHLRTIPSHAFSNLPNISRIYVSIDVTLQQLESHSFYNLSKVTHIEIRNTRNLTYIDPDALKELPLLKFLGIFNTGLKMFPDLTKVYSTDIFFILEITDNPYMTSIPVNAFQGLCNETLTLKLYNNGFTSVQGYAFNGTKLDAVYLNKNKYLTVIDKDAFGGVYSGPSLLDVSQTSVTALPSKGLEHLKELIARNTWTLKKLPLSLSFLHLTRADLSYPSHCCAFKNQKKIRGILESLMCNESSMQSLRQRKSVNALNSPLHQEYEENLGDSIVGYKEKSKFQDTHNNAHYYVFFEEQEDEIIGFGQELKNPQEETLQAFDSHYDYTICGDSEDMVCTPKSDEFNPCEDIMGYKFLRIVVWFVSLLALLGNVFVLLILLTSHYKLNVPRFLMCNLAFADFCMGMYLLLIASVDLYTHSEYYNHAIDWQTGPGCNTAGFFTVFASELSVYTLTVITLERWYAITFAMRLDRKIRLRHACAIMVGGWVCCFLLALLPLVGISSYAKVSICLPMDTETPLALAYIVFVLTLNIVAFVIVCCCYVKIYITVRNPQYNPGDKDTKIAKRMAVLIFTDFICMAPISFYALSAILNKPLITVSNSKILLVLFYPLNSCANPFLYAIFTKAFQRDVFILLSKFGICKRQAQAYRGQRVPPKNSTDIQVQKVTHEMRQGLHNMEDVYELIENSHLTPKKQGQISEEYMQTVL
Outline: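 TSHR-HEK293 cells (800/well) plated 18 h, then compounds with Ro20-1724 and TSH at 1.5 ng/mL final, 30 min at room temperature. cAMP quantified by HTRF (cAMP-d2/anti-cAMP-cryptate, 1 h); 15 concentrations in triplicate.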

[5] = qHTS assay to identify small molecule agonists of the estrogen receptor alpha (ER-alpha) signaling pathway in the presence of an antagonist - cell viability counter screen (AID 1259386);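 also: series mostly up to about 92 µM; cells exposed to compounds for 22 h at 37 °C before the viability read; nearly all actives have a fitted effect of over 30% in size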
Outline: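 Read-out: CellTiter-Fluor fluorescence after 1hr reagent incubation, measured in the same wells as the luciferase readout. VM7Luc4E2 cells were exposed to 15 compound concentrations with 10.0nM ICI-182,780 for 22hr at 37C.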

[6] = biological target: Progesterone receptor (Homo sapiens) (UniProt P06401); assay: qHTS assay to identify small molecule agonists of the progesterone receptor (PR) signaling pathway (AID 1346784; calls by dose curve; also: nearly all actives have a fitted effect of over 30% in size)
Progesterone receptor (Homo sapiens), sequence (P06401 whole entry, looked up): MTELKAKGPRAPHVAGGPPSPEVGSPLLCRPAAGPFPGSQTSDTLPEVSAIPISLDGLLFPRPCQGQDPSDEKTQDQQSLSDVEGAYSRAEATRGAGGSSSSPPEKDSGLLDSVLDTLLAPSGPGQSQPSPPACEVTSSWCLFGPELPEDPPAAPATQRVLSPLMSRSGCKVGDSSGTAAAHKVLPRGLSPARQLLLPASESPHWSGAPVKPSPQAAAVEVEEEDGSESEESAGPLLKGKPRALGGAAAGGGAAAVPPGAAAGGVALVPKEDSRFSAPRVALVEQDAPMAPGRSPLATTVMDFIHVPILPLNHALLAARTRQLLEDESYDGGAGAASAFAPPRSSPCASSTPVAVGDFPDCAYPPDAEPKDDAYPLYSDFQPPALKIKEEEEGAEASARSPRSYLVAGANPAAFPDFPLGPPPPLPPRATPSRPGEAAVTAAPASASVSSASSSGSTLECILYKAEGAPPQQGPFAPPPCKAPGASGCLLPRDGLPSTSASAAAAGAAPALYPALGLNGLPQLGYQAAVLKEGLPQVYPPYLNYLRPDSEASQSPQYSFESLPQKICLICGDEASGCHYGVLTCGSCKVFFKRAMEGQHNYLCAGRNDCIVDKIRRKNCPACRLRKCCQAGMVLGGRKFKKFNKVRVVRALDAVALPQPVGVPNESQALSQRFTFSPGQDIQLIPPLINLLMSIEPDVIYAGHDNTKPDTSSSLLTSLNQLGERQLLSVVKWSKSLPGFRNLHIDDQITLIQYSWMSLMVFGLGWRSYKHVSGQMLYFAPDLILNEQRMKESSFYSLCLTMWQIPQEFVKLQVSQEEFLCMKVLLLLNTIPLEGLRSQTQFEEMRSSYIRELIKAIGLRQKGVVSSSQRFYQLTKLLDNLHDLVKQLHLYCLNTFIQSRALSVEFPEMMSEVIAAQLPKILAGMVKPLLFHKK
Outline: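 HEK 293T PR-UAS-bla reporter cells, 2% charcoal-stripped FBS; 6 hr settle at 37C/5% CO2, compound (DMSO) 16 hr, LiveBLAzer B/G FRET substrate 2 hr RT, fluorescence intensity read.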

[7] = biological target: Progesterone receptor (Homo sapiens) (UniProt P06401); assay: qHTS assay to identify small molecule antagonists of the progesterone receptor (PR) signaling pathway (AID 1346795; active = well fitted inhibition curve with a large enough effect in the signal ratio in the repeat runs, not every such curve was filed as active; the % refers to the signal ratio)
Outline: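 Beta-lactamase reporter, HEK293T PR-UAS-bla line; 2% charcoal-stripped FBS; 6 hr pre-incubation, 37C/5% CO2. Compound + R5020 1 nM final, 16 hr. LiveBLAzer B/G FRET substrate, 2 hr RT; fluorescence intensity read.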

[8] = qHTS assay to identify small molecule antagonists of the progesterone receptor (PR) signaling pathway - cell viability counter screen (AID 1346798); also: series mostly up to about 92 µM; nearly all actives have a fitted effect of over 50% in size
Outline: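 Luminescence readout (CellTiter-Glo, 30 min, RT) of viability in PR-UAS-bla HEK293T cells exposed to compound and R5020 agonist for 16 hr at 37C, 5% CO2; run in the same wells as the beta-lactamase reporter read.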

[9] = qHTS assay to identify small molecule agonists of the progesterone receptor (PR) signaling pathway - cell viability counter screen (AID 1346799; calls by dose curve; also: nearly all actives have a fitted effect of over 45% in size)
Outline: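 HEK293T PR-UAS-bla, 3,000 cells/well, 2% charcoal-stripped FBS; 6 h settle, compound 16 h at 37C/5% CO2; LiveBLAzer 2 h RT, then CellTiter-Glo 30 min RT, luminescence read.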

[10] = qHTS assay to identify small molecule antagonists of the TGF-beta/Smad signaling pathway - cell viability counter screen (AID 1346824); also: nearly all actives have a fitted effect of over 50% in size
Outline: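 SBE-bla HEK 293T cells, incubated overnight, then compound plus 0.25 ng/mL TGF-beta1 (stock added) for 5 hr at 37 C. Viability was read in the same wells by CellTiter-Glo luminescence after 30 min at room temperature.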

[11] = qHTS assay to identify small molecule agonists of the TGF-beta/Smad signaling pathway - cell viability counter screen (AID 1346829); also: top concentration of the series differs between compounds; nearly all actives have a fitted effect of over 45% in size
Outline: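 Compound-treated SBE-bla HEK 293T cells (5 hr, 37 C) were assessed for viability with CellTiter-Glo in parallel with the reporter read.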

[12] = qHTS assay to identify small molecule agonists of the TGF-beta/Smad signaling pathway (AID 1346859; active = well fitted activation curve with a large enough effect in the signal ratio in the repeat runs, not every such curve was filed as active; the % refers to the signal ratio; also: series mostly up to about 77 µM)
Outline: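 Read-out: fluorescence at 460 and 530 nm (405 nm excitation) after a 2 hr room-temperature incubation with beta-lactamase FRET substrate. SBE-bla HEK 293T cells had been treated with test compounds for 5 hr at 37 C.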

[13] = Human pregnane X receptor (PXR) small molecule agonists, qHTS cell viability counter screen (AID 1346977); also: nearly all actives have a fitted effect of over 50% in size
Outline: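 Fluorescence read-out (CellTiter-Fluor) of viability in PXR-Luc HepG2 cells, multiplexed with the luciferase agonist read. Compounds in DMSO added after 5hr plating; 24hr total exposure at 37C, 5% CO2.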

[14] = Caspase-3/7 induction in HepG2 cells by small molecules, qHTS assay (AID 1346978); also: nearly all actives have a fitted effect of over 15% in size
Outline: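 Wild-type HepG2 cells, 2,000/well, settled 5 hr at 37 C and 5% CO2, then compound-treated for 17 hr; caspase-3/7 activity read by luminescent Caspase-Glo 3/7 after 30 min at room temperature.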

[15] = Caspase-3/7 induction in CHO-K1 cells by small molecules, qHTS assay (AID 1346980); also: nearly all actives have a fitted effect of over 15% in size
Outline: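 Wild-type CHO-K1 cells exposed to compounds for 17hr at 37 C, 5% CO2. Caspase-3/7 activity then measured by Caspase-Glo 3/7 luminescence after 30min at room temperature.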

[16] = Caspase-3/7 induction in HepG2 cells by small molecules, qHTS cell viability counter screen (AID 1346981); also: series mostly up to about 92 µM; nearly all actives have a fitted effect of over 30% in size
Outline: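 Fluorescence read-out of live-cell protease activity (CellTiter-Fluor) after 1 hr with reagent. This was measured in the same wells as the caspase-3/7 luminescence, on HepG2 cells exposed to DMSO-dissolved compounds for 16 hr at 37 C.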

[17] = biological target: Thyrotropin-releasing hormone receptor (Homo sapiens) (UniProt P34981); assay: qHTS assay to identify small molecule antagonists of the thyrotropin-releasing hormone receptor (TRHR) signaling pathway (AID 1346877; active = well fitted inhibition curve with a large enough effect in the repeat runs, not every such curve was filed as active; also: series mostly up to about 51 µM)
Thyrotropin-releasing hormone receptor (Homo sapiens), sequence (P34981 whole entry, looked up): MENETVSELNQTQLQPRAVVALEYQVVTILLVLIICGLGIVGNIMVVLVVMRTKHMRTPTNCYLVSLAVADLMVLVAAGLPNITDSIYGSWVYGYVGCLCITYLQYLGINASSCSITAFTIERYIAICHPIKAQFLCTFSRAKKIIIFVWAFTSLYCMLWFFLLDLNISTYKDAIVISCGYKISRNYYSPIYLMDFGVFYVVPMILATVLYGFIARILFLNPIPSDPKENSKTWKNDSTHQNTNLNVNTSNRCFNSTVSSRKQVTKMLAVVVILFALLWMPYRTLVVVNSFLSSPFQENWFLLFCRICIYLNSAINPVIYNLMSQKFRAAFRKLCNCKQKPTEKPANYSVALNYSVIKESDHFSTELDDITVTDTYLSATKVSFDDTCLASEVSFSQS
Outline: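 HEK293/TRHR cells, 18 h, 37 °C; Ca2+ dye 2 h; cpd 5 min RT; TRH 1 nM final; fluorescence read 3 min, 1 s intervals; 15 concs, triplicate.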

[18] = biological target: Thyrotropin-releasing hormone receptor (Homo sapiens) (UniProt P34981); assay: qHTS assay to identify small molecule agonists of the thyrotropin-releasing hormone receptor (TRHR) signaling pathway (AID 1346891; calls by dose curve;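 also: HEK293 cells expressing TRHR with calcium dye readout; series mostly up to about 58 µM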)
Outline: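 HEK293/TRHR cells, 1500 per well, 18 h 37 °C; Ca dye 2 h 37 °C; pin-tool compound addition (agonist mode); kinetic fluorescence 3 min, 1 s reads; 15 concentrations, triplicate.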

[19] = biological target: Androgen receptor (Homo sapiens) (UniProt P10275); assay: qHTS assay to identify small molecule agonists of the androgen receptor (AR) signaling pathway in the presence of an antagonist (AID 1259381; calls by dose curve; also: nearly all actives have a fitted effect of over 15% in size)
Androgen receptor (Homo sapiens), sequence (P10275 whole entry, looked up): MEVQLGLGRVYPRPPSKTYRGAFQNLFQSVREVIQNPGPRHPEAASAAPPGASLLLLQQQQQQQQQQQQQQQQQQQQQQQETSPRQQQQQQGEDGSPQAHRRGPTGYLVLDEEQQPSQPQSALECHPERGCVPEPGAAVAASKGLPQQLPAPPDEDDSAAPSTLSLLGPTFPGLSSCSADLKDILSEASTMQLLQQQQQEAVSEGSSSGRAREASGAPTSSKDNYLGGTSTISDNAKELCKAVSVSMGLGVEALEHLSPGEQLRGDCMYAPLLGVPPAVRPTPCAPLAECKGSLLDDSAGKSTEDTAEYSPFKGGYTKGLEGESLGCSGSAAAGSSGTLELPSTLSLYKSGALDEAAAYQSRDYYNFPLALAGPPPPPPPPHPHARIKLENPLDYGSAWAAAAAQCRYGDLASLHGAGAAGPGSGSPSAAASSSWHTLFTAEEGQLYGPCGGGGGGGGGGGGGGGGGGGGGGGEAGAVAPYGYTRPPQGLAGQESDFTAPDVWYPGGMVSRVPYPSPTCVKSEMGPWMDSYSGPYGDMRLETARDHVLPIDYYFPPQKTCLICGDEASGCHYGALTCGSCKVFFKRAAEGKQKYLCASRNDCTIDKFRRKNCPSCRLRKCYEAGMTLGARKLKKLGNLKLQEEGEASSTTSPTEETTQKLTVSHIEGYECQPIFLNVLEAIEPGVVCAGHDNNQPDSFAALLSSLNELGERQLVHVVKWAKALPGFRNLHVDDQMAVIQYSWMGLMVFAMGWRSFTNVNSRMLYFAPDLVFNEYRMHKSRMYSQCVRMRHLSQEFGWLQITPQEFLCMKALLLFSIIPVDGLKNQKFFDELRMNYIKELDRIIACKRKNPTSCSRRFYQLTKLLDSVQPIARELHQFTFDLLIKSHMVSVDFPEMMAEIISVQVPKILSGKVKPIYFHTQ
Outline: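 Luciferase read-out (ONE-Glo, 30min room temperature) in MDA-kb2 MMTV-reporter cells; agonist mode run in presence of AR antagonist nilutamide, 3.0uM final. Compounds tested as 15-point series, 16hr exposure at 37C, 0% CO2.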

[20] = Caspase-3/7 induction in CHO-K1 cells by small molecules, qHTS cell viability counter screen (AID 1346979); also: nearly all actives have a fitted effect of over 35% in size
Outline: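 CHO-K1 wt, 1,500 cells/well; 5hr pre-incubation 37C/5% CO2; compound pin transfer (DMSO); 16hr exposure; CellTiter-Fluor added, 1hr, fluorescence read.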

Measured: Potency

CCc1occc(=O)c1O
not listed: [17] | [18] | [19] | [20]
inactive: all other assays above

CCCCOCC(C)O (configuration not stated)
not listed: [19] | [20]
inactive: all other assays above

CC(C)[C@H]1CC[C@H](C)C[C@@H]1O
not listed: [2] | [8]
inactive: all other assays above

CCCCOC(=O)C(C)O (configuration not stated)
not listed: [19]
inactive: all other assays above

COc1nc(N)nc2nc[nH]c12
not listed: [19]
inactive: all other assays above

OCCN1CCOCC1
not listed: [19]
inactive: all other assays above

C=CCOC(=O)CCCCCC
not listed: [1] | [2] | [7] | [12] | [17]
inactive: all other assays above

N#CCC(=O)NN
not listed: [19] | [20]
inactive: all other assays above
